# Results with a measured potency or affinity are listed apart. Unmarked numbers belong to inactive results.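 The calls were made as follows: active = every repeat run showing a signal drop whose fitted half-maximal concentration is at most twice the top tested concentration; inconclusive = repeat runs disagree, or flat partial drop, or poor fit; inactive = the rest.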
# Experiment: general mammalian cell viability loss – activator set, cherry-pick, cytotoxicity control for miR-122 modulator project, dose response (AID 720690);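 also: 0% = neutral control wells and -100% = MG132 cytotoxic control wells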
# Settings: HEK293T viability, CellTiter-Glo luminescence, 48 h; series mostly up to 26 µM; activity change, negative = cytotoxicity: at the top concentration
row,Compound,"activity change, negative = cytotoxicity"
1,C/C=C/c1ccc([C@@H]2[C@@H](CO)N(C(C)=O)[C@@H]2CN(C)C(=O)c2ccccn2)cc1,-11.1%
2,CCCNC(=O)N1[C@H](CO)[C@@H](c2ccccc2)[C@H]1CNC(=O)c1ccccc1,-2.24%
3,CCNC(=O)Nc1ccc2c(c1)C(=O)N(C)[C@H]1CC[C@H](CC(=O)NCCN3CCCC3)O[C@@H]1CO2,-0.303%
4,CN1C(=O)c2cc(NS(=O)(=O)c3cccc(F)c3)ccc2OC[C@@H]2O[C@@H](CC(=O)O)CC[C@@H]21,10.7% [at 23.5 µM]
5,CCC(=O)N(C)C[C@@H]1[C@@H](c2ccccc2)[C@H](CO)N1Cc1cccnc1,-14.6% [at 23.5 µM]
6,c1ccc(CCCNCCCn2cnc3c(OCc4ccccc4)ncnc32)cc1,-37.7%
7,CCCN(C[C@@H]1N[C@@H](CO)[C@H]1c1ccc(-c2cccnc2)cc1)C(C)=O,-1.05%
8,Cc1cc(C)c2c(c1)/C(=C/C(=O)c1ccc(Br)s1)C(=O)N2,4.2%
9,CCN(C[C@H]1N[C@H](CO)[C@H]1c1ccc(-c2ccc(F)cc2)cc1)C(=O)COC,-5.25%
10,C/C=C/c1ccc([C@@H]2[C@H](CO)N(Cc3ccccn3)[C@H]2CNC(=O)CC)cc1,10.8%
11,COCC(=O)N(C)C[C@H]1Oc2cc(-c3ccc(C#N)cc3)ccc2S(=O)(=O)N([C@H](C)CO)C[C@H]1C,12.3%
12,CO[C@H]1CN(C)C(=O)c2cc(NC(C)=O)ccc2OC[C@@H](C)N(C(=O)c2ccccn2)C[C@H]1C,-7.67%
13,Cc1cccc(NC(=O)C[C@H]2CC[C@H]3[C@@H](COc4ccc(NC(=O)NC(C)C)cc4C(=O)N3C)O2)c1,9.81%
14,CN1C(=O)c2cc(NC(=O)C3CC3)ccc2OC[C@@H]2O[C@H](CC(=O)NCCN3CCCC3)CC[C@H]21,-7.91%
15,O=C(NC[C@@H]1N[C@@H](CO)[C@H]1c1ccccc1)C1CCC1,-1.63%
16,CN1CCN(c2ccc(Cl)cc2NC(=O)c2ccc(S(=O)(=O)N3CCCCCC3)cc2)CC1,-2.63%
17,CCN(C[C@H]1[C@H](c2ccccc2)[C@H](CO)N1C(=O)COC)S(C)(=O)=O,-10.6% [at 23.5 µM]
18,Cc1cc(C)cc(NC(=O)Nc2ccc3c(c2)C(=O)N(C)[C@@H]2CC[C@H](CC(=O)O)O[C@@H]2CO3)c1,5.14%
19,Cc1nc(C)c(C(=O)Nc2ccc(Oc3ccccc3)cc2)o1,-11.6%
20,C[C@H](CO)N1C[C@H](C)[C@H](CN(C)CC2CCCCC2)OCCCC[C@H](C)Oc2ccc(NC(=O)Nc3cccc4ccccc34)cc2C1=O,-26% [at 12 µM]
21,Cc1ccc(S(=O)(=O)Nc2ccc3c(c2)C(=O)N(C)[C@@H]2CC[C@@H](CC(=O)NCCc4ccncc4)O[C@@H]2CO3)cc1,-7.64%
22,CN(C[C@H]1N[C@@H](CO)[C@@H]1c1ccc(C2=CCCC2)cc1)C(=O)c1ccccn1,-20.3%
23,CCNC(=O)C[C@H]1CC[C@@H]2[C@@H](COc3ccc(NC(=O)c4cccc(C(F)(F)F)c4)cc3C(=O)N2C)O1,-8.55%
24,Cc1cc(C)nc(NS(=O)(=O)c2ccc(NC(=S)NC(=O)C3CCCC3)cc2)n1,-1.38%
25,COC(=O)C[C@@H]1CC[C@H]2[C@@H](COc3ccc(NC(=O)Nc4ccccc4C)cc3C(=O)N2C)O1,2.59%
